In PubChem BioAssay (NCI) one finds growth data, which are given here for 40 molecules.

The structures appear in SMILES notation. The panel holds about 83,000 compounds, 20% with a hit somewhere; the sample as a whole holds those more often.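 Percent growth is the endpoint: 0 to 100 indicates growth inhibition (40 means 60% inhibition), 0 means no net growth, and negative values indicate cell death.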 A number with no mark means an inactive call. Active and inactive are the calls of the source. The calls were made as follows: active = growth percent below 10; inactive = the rest.

The test system of one experiment is SF-268 CNS. The experiment in a line: NCI-60 one-dose screen, 48 h (100 = growth as untreated, 0 = no growth, -100 = all killed). Conditions: 10 µM unless noted.
Turning to `C[C@@H]1OCC2(CCN(c3cnc(C(=O)Nc4cc(F)cc5cccnc45)cn3)CC2)[C@@H]1N`, the growth was 78.9%. On the same count and under the same terms, then `Cn1c(SCC(=O)c2ccc(F)cc2)nc2ccccc2c1=O`, with 99%.

In the case of `O=C(CCCCCC/C=C\c1csc(Br)n1)NO`, the growth was 108%. Same read-out and setting: then `COc1ccc(-c2cc(-c3ccc(N4CCOCC4)cc3)n3c(n2)nc2ccccc23)cc1OC`, with 90.7%; and `CN(C)c1cccc2c(S(=O)(=O)Nc3cccc(-c4csc(NC(=O)CCCCCN5CCN(CCO)CC5)n4)c3)cccc12`, with 93.5%. Turning to `O=c1nc(Nc2ccc([N+](=O)[O-])cc2O)sc2ccccc12`, the growth was 59.4%. On the same count and under the same terms, under `CCc1cc(OC(=O)N2CCC(N3CCCCC3)CC2)ccc1Nc1cc(-c2ccc(-n3cccn3)cc2)[nH]n1` stands 75.9%; under `COc1ccc(-c2c(C(N)=O)c(N)n(Cc3nc4ccccc4[nH]3)c(=O)c2C#N)c(OC)c1`, 102%. In the case of `CCOC(=O)Nc1ccc2c(ccn2C(=O)c2cccc(F)c2)c1`, the growth is 65.8%. On to `CN(C)CCCOc1ccc(C(=C(c2ccccc2)C2CCCC2)c2ccc(OCCCN(C)C)cc2)cc1`, for which the growth is -81.9% (active).

On to `CN1CCC[C@]2(C)[C@H]3CC[C@@H]4[C@@H]5[C@H]6OC[C@@]5(CCC6(C)C)CC[C@@]4(C)[C@]3(C)CC[C@H]2C1(C)C`, for which the growth is 103%.

As to `CNC(=O)c1cc(-c2ccc(NC(=S)Nc3cccc(C(F)(F)F)c3)cc2)nc2cccnc12`, the growth was 106%.

Take `CC1(C)C=Cc2cc(/C(N)=N/C(N)=N/c3nc4ccccc4s3)ccc2O1`: the growth was 93.2%. On to `C#Cc1cc(C(=O)Nc2ccc(CNCCN3CCOCC3)c(C(F)(F)F)c2)ccc1C`, for which the growth was 86.3%.

With `CC(C)(O)c1cncc(-c2ccc3ncc(C#N)c(N4CCc5cc(F)c(Cl)cc54)c3c2)c1`, the growth is 21.5%. The same measure, in the same setting: then `CN1CCN(Cc2ccc(/C=N/Nc3ccnc4cc(Cl)ccc34)cc2)CC1`, with 99.8%; and `Cc1ccc(C(=O)CSc2nnc(-c3ccc(-c4ccc(Cl)cc4)nc3C)o2)cc1`, with 105%. The same measure, in the same setting: under `Cc1ccccc1N1CCN(C2=C(Cl)C(=O)c3ncccc3C2=O)CC1` stands 80.2%; under `O=C1Nc2ccccc2/C1=C/c1ccc(OCC(=O)c2ccccc2)cc1`, 96.4%. Same read-out and setting: under `CC1=C(C)C(=O)C(Nc2ccc3c(c2)OCCO3)=C(Br)C1=O` stands 97.8%. As to `CCN(CC)c1ccc(/C=N/NC(=O)c2ccc(S(N)(=O)=O)cc2)c(O)c1`, the growth was 20.5%.

As to `Cc1ccc(S(=O)(=O)NCCCNc2nc(Nc3ccc(N4CCN(C)CC4)cc3)nc3ccsc23)cc1`, the growth is 42%. Same read-out and setting: then `CN1CCN(Cc2ccc(NC(=O)c3cncc(C#Cc4cnc5ccc(NCCO)nn45)c3)cc2C(F)(F)F)CC1`, with -40.9% (active); and `COC(=O)c1cccc(NC2=C(Cl)C(=O)c3nc(C)ccc3C2=O)c1`, with 99.5%. Same read-out and setting: then `O=C1Nc2cc(Cl)ccc2/C1=C\c1ccc(OCc2ccccc2)cc1`, with 94.5%.

Consider `Cc1ccc(-c2csc(N/N=C/c3cccs3)n2)cc1`, for which the growth is 106%. Regarding `O=[N+]([O-])c1ccc(NC(=S)NNC(=S)Nc2ccc(Br)cc2)cc1`, the growth is 101%.

A further experiment deals with SF-295 CNS. The description is as above. Conditions: 10 µM unless noted.
Consider `NC(=O)n1c(=O)n(-c2cccc(C(F)(F)F)c2)c(=O)c2cc(-c3ccc(F)cc3F)ccc21`, for which the growth was -10.1% (active).

As for `O=C1CSC(c2cn(-c3ccccc3)nc2-c2ccc(Cl)cc2)N1c1ccccc1` (configuration not stated), the growth is 99.5%. The same measure, in the same setting: under `COc1ccc(/C=N/NC(=O)CSc2nc(-c3cnccn3)cc(-c3cccs3)c2C#N)cc1` stands 80.3%; under `C#Cc1cc(OC)c(C(=O)Nc2ccc(F)cc2C(=O)Nc2cccc(S(=O)(=O)C(F)(F)F)c2)cn1`, -83.2% (active); under `CN1c2ccccc2Sc2cc(/C=N/Nc3ccnc4cc(Cl)ccc34)ccc21`, 98.7%. On the same count and under the same terms, then `O=C(/C=C/c1cccc(F)c1)c1cccc(OCCCOc2cccc(C(=O)/C=C/c3cccc(F)c3)c2)c1`, with -19.8% (active); and `CN1CCN(Cc2ccc(NC(=O)c3cncc(C#Cc4cnc(N)nc4)c3)cc2C(F)(F)F)CC1`, with 33.1%; and `O=C(CSc1nc2ccccc2c(=O)n1-c1ccc(Cl)c(Cl)c1)Nc1ccc(S(=O)(=O)Nc2ccc(Cl)nn2)cc1`, with 101%.

With `Cc1[nH]c(C(=O)Nc2ccc(C(N)=O)cc2N2CCOC(C)C2)c(Cl)c1Cl` (configuration not stated), the growth was 103%.

`N#Cc1nc(-c2ccccc2)oc1N1CCC(C2(C(F)(F)F)N=N2)CC1`: the growth is 101%. On the same count and under the same terms, then `C/C(=C(\c1ccc(O)cc1)c1ccc(OCCN2CCCCCC2)cc1)c1ccc(Cl)cc1`, with -93.7% (active); and `COc1ccc(C(=O)c2c(N)c(C#N)cn2-c2ccc(Cl)cc2Cl)cc1`, with 98.8%; and `C#C[C@]1(O)CC[C@H]2[C@@H]3CC=C4c5sc(Nc6cccc(F)c6)nc5CC[C@]4(C)[C@H]3CC[C@@]21C`, with -51.9% (active). On the same count and under the same terms, then `C[C@@H]1OCC2(CCN(c3cnc(C(=O)Nc4cc(F)cc5cccnc45)cn3)CC2)[C@@H]1N`, with 90.8%; and `Cn1c(SCC(=O)c2ccc(F)cc2)nc2ccccc2c1=O`, with 97.9%. As for `O=C(CCCCCC/C=C\c1csc(Br)n1)NO`, the growth is 95.4%. Still for that read-out and setting: under `COc1ccc(-c2cc(-c3ccc(N4CCOCC4)cc3)n3c(n2)nc2ccccc23)cc1OC` stands 100%; under `CN(C)c1cccc2c(S(=O)(=O)Nc3cccc(-c4csc(NC(=O)CCCCCN5CCN(CCO)CC5)n4)c3)cccc12`, 60.5%. Take `O=c1nc(Nc2ccc([N+](=O)[O-])cc2O)sc2ccccc12`: the growth was -34.2% (active).

Consider `CCc1cc(OC(=O)N2CCC(N3CCCCC3)CC2)ccc1Nc1cc(-c2ccc(-n3cccn3)cc2)[nH]n1`, for which the growth is 62.4%.

As to `COc1ccc(-c2c(C(N)=O)c(N)n(Cc3nc4ccccc4[nH]3)c(=O)c2C#N)c(OC)c1`, the growth is 104%.

Regarding `CCOC(=O)Nc1ccc2c(ccn2C(=O)c2cccc(F)c2)c1`, the growth is 19.6%.

As to `CN(C)CCCOc1ccc(C(=C(c2ccccc2)C2CCCC2)c2ccc(OCCCN(C)C)cc2)cc1`, the growth was -82% (active). Same read-out and setting: then `CN1CCC[C@]2(C)[C@H]3CC[C@@H]4[C@@H]5[C@H]6OC[C@@]5(CCC6(C)C)CC[C@@]4(C)[C@]3(C)CC[C@H]2C1(C)C`, with 103%; and `CNC(=O)c1cc(-c2ccc(NC(=S)Nc3cccc(C(F)(F)F)c3)cc2)nc2cccnc12`, with 93.3%.

With `CC1(C)C=Cc2cc(/C(N)=N/C(N)=N/c3nc4ccccc4s3)ccc2O1`, the growth was 81.6%. `C#Cc1cc(C(=O)Nc2ccc(CNCCN3CCOCC3)c(C(F)(F)F)c2)ccc1C`: the growth was 99.6%. Still for that read-out and setting: under `CC(C)(O)c1cncc(-c2ccc3ncc(C#N)c(N4CCc5cc(F)c(Cl)cc54)c3c2)c1` stands -10.9% (active). Regarding `CN1CCN(Cc2ccc(/C=N/Nc3ccnc4cc(Cl)ccc34)cc2)CC1`, the growth was 90%. The same measure, in the same setting: under `Cc1ccc(C(=O)CSc2nnc(-c3ccc(-c4ccc(Cl)cc4)nc3C)o2)cc1` stands 92.5%. On the same count and under the same terms, under `Cc1ccccc1N1CCN(C2=C(Cl)C(=O)c3ncccc3C2=O)CC1` stands 86.8%; under `O=C1Nc2ccccc2/C1=C/c1ccc(OCC(=O)c2ccccc2)cc1`, 107%. With `CC1=C(C)C(=O)C(Nc2ccc3c(c2)OCCO3)=C(Br)C1=O`, the growth was 94.7%. Same read-out and setting: then `CCN(CC)c1ccc(/C=N/NC(=O)c2ccc(S(N)(=O)=O)cc2)c(O)c1`, with 12.6%.

As for `Cc1ccc(S(=O)(=O)NCCCNc2nc(Nc3ccc(N4CCN(C)CC4)cc3)nc3ccsc23)cc1`, the growth is -41.6% (active). As for `CN1CCN(Cc2ccc(NC(=O)c3cncc(C#Cc4cnc5ccc(NCCO)nn45)c3)cc2C(F)(F)F)CC1`, the growth is 16.6%. With `COC(=O)c1cccc(NC2=C(Cl)C(=O)c3nc(C)ccc3C2=O)c1`, the growth is 107%. On the same count and under the same terms, then `O=C1Nc2cc(Cl)ccc2/C1=C\c1ccc(OCc2ccccc2)cc1`, with 115%; and `Cc1ccc(-c2csc(N/N=C/c3cccs3)n2)cc1`, with 92.8%. The same measure, in the same setting: then `O=[N+]([O-])c1ccc(NC(=S)NNC(=S)Nc2ccc(Br)cc2)cc1`, with 72.6%.
